# Measurements reported in PubChem BioAssay (Tox21).
# Values joined by “and” are separate entries in the source; they are usually repeats but may differ in a detail not shown here. Identical values can stand only once. Records with an inconclusive call do not appear. Where a call stands in place of a potency, no number is given. Where a structure was tested more than once in an assay, its records may differ in their call. Active and inactive are the calls of the source. Unless noted, calls follow the shape of the dose curve; as a rule, active = well fitted curve in the direction sought with a large enough effect in the repeat runs; inconclusive = weak or mixed curves; inactive = no such curve, though single readings can be large; an effect the other way counts as inactive or inconclusive.
# Columns and labels:
# [1] = qHTS assay to identify small molecule agonists of the hypoxia (HIF-1) signaling pathway - cell viability counter screen (AID 1224844; calls by dose curve; also: nearly all actives have a fitted effect of over 50% in size; also: potency is read from the fitted curve at half-maximal effect)
# Method in brief: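 HRE-bla ME-180 cells in medium with 0.5% dialyzed FBS were preincubated 5 hrs at 37C, exposed to compounds for 17 hrs, then viability was read as CellTiter-Glo luminescence after 30 min at room temperature, in the reporter wells.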
# [2] = qHTS assay to identify small molecule agonists of H2AX (AID 1224845; active = well fitted activation curve with a large enough effect in the signal ratio in the repeat runs, not every such curve was filed as active; the % refers to the signal ratio)
# Method in brief: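 Phospho-H2AX Ser139 measured by HTRF (ex 320 nm; em 665 and 620 nm) after 24 hr antibody incubation. Compounds, 15 concentrations, 0.76% DMSO, were applied to CHO-K1 cells for 3hr at 37C before lysis.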
# [3] = qHTS assay to identify small molecule agonists of the hypoxia (HIF-1) signaling pathway (AID 1224846; active = well fitted activation curve with a large enough effect in the signal ratio in the repeat runs, not every such curve was filed as active; the % refers to the signal ratio)
# Method in brief: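 HRE-bla ME-180 cells (beta-lactamase reporter under hypoxia response element) were plated at 2,000 cells/well in medium with 0.5% dialyzed FBS, rested 5 hrs, then given compounds in DMSO for 17 hrs at 37C, 5% CO2. Reporter induction was read with CCF4-AM FRET substrate.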
# [4] = qHTS assay to identify small molecule agonists of H2AX - cell viability counter screen (AID 1224847; calls by dose curve; also: top concentration of the series differs between compounds; nearly all actives have a fitted effect of over 30% in size)
# Method in brief: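 Quantitative HTS viability measurement: CHO-K1 wild-type cells in serum (10% FBS) medium, short 3 hr drug exposure at 37C with 0.76% DMSO, CellTiter-Glo luminescent detection.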
# [5] = qHTS RealTime-Glo MT Cell Viability Assay in HepG2 cells - 24 hour (AID 1224867); also: nearly all actives have a fitted effect of over 50% in size; also: potency is read from the fitted curve at half-maximal effect
# Method in brief: (§1)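 Tox21 10K library screened in qHTS format on HepG2 cells carrying RealTime-Glo reagents. Compounds were added after a 5 h preincubation, and the luminescent signal from continuous culture was measured repeatedly during 40 h treatment.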
# [6] = qHTS RealTime-Glo MT Cell Viability Assay in HEK293 cells - 32 hour (AID 1224868); also: nearly all actives have a fitted effect of over 50% in size; also: potency is read from the fitted curve at half-maximal effect
# Method in brief: (§2)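 Luminescence generated by NanoLuc from substrate produced by living HEK293 cells served as the viability signal. Each value reflects the reading at its stated time point during continuous 40 h compound exposure at 37 C.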
# [7] = A CellTox Green Cytotoxicity Assay to monitor cytotoxicity in HEK293 cells - 0 hour (AID 1224869); also: nearly all actives have a fitted effect of over 50% in size
# Method in brief: (§3)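 HEK293 cells premixed with CellTox Green dye were seeded at 600 cells/well and left 5 h at 37 C/5% CO2 before pin transfer of 23 nL compound in DMSO. Fluorescence from dye bound to dead-cell DNA was read during 40 h treatment.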
# [8] = qHTS RealTime-Glo MT Cell Viability Assay in HepG2 cells - 40 hour (AID 1224870); also: nearly all actives have a fitted effect of over 50% in size; also: potency is read from the fitted curve at half-maximal effect
# Method in brief: (§4)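 Real-time viability: cells seeded at 600 per well together with NanoLuc and cell-permeant prosubstrate, compounds added after 5 h incubation. Luminescence tracked at 0, 8, 16, 24, 32 and 40 h of exposure.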
# [9] = A CellTox Green Cytotoxicity Assay to monitor cytotoxicity in HEK293 cells - 40 hour (AID 1224871); also: nearly all actives have a fitted effect of over 45% in size; also: potency is read from the fitted curve at half-maximal effect
# Method in brief: as §3
# [10] = qHTS RealTime-Glo MT Cell Viability Assay in HEK293 cells - 16 hour (AID 1224872); also: nearly all actives have a fitted effect of over 50% in size; also: potency is read from the fitted curve at half-maximal effect
# Method in brief: as §2
# [11] = qHTS RealTime-Glo MT Cell Viability Assay in HepG2 cells - 8 hour (AID 1224873); also: nearly all actives have a fitted effect of over 55% in size
# Method in brief: as §4
# [12] = A CellTox Green Cytotoxicity Assay to monitor cytotoxicity in HEK293 cells - 24 hour (AID 1224875); also: nearly all actives have a fitted effect of over 45% in size
# Method in brief: as §3
# [13] = A CellTox Green Cytotoxicity Assay to monitor cytotoxicity in HepG2 cells - 16 hour (AID 1224876); also: nearly all actives have a fitted effect of over 45% in size; also: potency is read from the fitted curve at half-maximal effect
# Method in brief: (§5)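 HepG2 cells were seeded together with the CellTox Green dye at 600 cells/well, left 5 h at 37 C/5% CO2, then given compounds in DMSO. Fluorescence from dye bound to dead-cell DNA was read repeatedly over 40 h of treatment at 37 C.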
# [14] = qHTS RealTime-Glo MT Cell Viability Assay in HepG2 cells - 32 hour (AID 1224877); also: nearly all actives have a fitted effect of over 55% in size; also: potency is read from the fitted curve at half-maximal effect
# Method in brief: as §1
# [15] = A CellTox Green Cytotoxicity Assay to monitor cytotoxicity in HepG2 cells - 24 hour (AID 1224878); also: nearly all actives have a fitted effect of over 45% in size
# Method in brief: as §5
# [16] = A CellTox Green Cytotoxicity Assay to monitor cytotoxicity in HepG2 cells - 40 hour (AID 1224879); also: nearly all actives have a fitted effect of over 40% in size; also: potency is read from the fitted curve at half-maximal effect
# Method in brief: as §5
# [17] = qHTS RealTime-Glo MT Cell Viability Assay in HEK293 cells - 0 hour (AID 1224880)
# Method in brief: (§6)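 HEK293 cells mixed with RealTime-Glo reagents (NanoLuc plus cell-permeant prosubstrate) at 600 cells/well, preincubated 5 h at 37 C/5% CO2, then given 23 nL compound in DMSO. Nonlytic luminescence from viable cells was read at 0, 8, 16, 24, 32 and 40 h.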
# [18] = qHTS assay to identify small molecule antagonists of the estrogen related receptor (ERR) signaling pathway from Tox21 library (AID 1224848); also: nearly all actives have a fitted effect of over 50% in size; also: potency is read from the fitted curve at half-maximal effect
# Method in brief: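 Reading was by luminescence 30 min after ONE-Glo addition. Before that, ERR cells at 2,000 per well had rested 6 h at 37 C/5% CO2 and then received pin-tooled compounds in DMSO for 18 h at 37 C.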
# [19] = qHTS assay to identify small molecule agonists of the estrogen related receptor (ERR) signaling pathway from Tox21 library (AID 1224849; calls by dose curve; also: nearly all actives have a fitted effect of over 15% in size); conditions: ERR reporter cell line, ONE-Glo luciferase, 18 h
# Method in brief: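 ERR reporter cell line (NTP) seeded, rested 6 h at 37 C/5% CO2, then pinned with Tox21 compounds in DMSO. After 18 h at 37 C, ONE-Glo luciferase luminescence was read following 30 min at room temperature.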
# [20] = qHTS RealTime-Glo MT Cell Viability Assay in HEK293 cells - 40 hour (AID 1224874); conditions: RealTime-Glo luminescence; max response: stronger effect = lower value; also: nearly all actives have a fitted effect of over 50% in size; also: potency is read from the fitted curve at half-maximal effect
# Method in brief: as §6
structure (smiles),measurement,setting,value
C/C=C/c1ccc(OC)cc1,Potency,[1],inactive
same,outcome,[2],inactive
same,outcome,[3],inactive
same,outcome,[4],inactive
same,Potency,[5],inactive
same,Potency,[6],inactive
same,outcome,[7],inactive
same,Potency,[8],inactive
same,Potency,[9],inactive
same,Potency,[10],inactive
same,outcome,[11],inactive
same,Potency,[12],inactive
same,Potency,[13],inactive
same,Potency,[14],inactive
same,Potency,[15],inactive
same,Potency,[16],inactive
same,Potency,[17],inactive
c1ccc2[nH]ccc2c1,Potency,[1],17.1 µM (active) and inactive
same,outcome,[2],inactive
same,outcome,[3],inactive
same,outcome,[4],inactive
same,Potency,[18],2.39 µM (active) and inactive
same,"activity change, positive = activation",[19]; at 42.5 µM (top of the series),11.1% (inactive)
same,"activity change, positive = activation",[19]; at 92.4 µM (top of the series),-76.8% (inactive) and 0.106% (inactive)
same,Potency,[5],6.07 µM (active) and inactive
same,Potency,[6],2.15 µM (active) and inactive
same,outcome,[7],inactive
same,Potency,[8],3.41 µM (active) and inactive
same,Potency,[9],4.82 µM (active) and inactive
same,Potency,[10],2.15 µM (active) and inactive
same,outcome,[11],inactive
same,Potency,[20],2150 nM (active)
same,max response,[20],8.38% (inactive) and -1.27% (inactive)
same,Potency,[13],21.5 µM (active) and inactive
same,Potency,[14],3.83 µM (active) and inactive
same,Potency,[16],5.41 µM (active) and inactive
same,Potency,[17],inactive
CC(C)(Oc1ccc(C2CC2(Cl)Cl)cc1)C(=O)O (centres undefined),Potency,[1],inactive
same,outcome,[2],inactive
same,outcome,[3],inactive
same,outcome,[4],inactive
same,Potency,[5],inactive
same,Potency,[6],inactive
same,outcome,[7],inactive
same,Potency,[8],inactive
same,Potency,[9],inactive
same,Potency,[10],inactive
same,outcome,[11],inactive
same,max response,[20],2.51% (inactive) and 10.4% (inactive)
same,Potency,[12],inactive
same,Potency,[13],inactive
same,Potency,[14],inactive
same,Potency,[15],inactive
same,Potency,[16],inactive
same,Potency,[17],inactive
O=NO,Potency,[1],inactive
same,outcome,[2],inactive
same,outcome,[3],inactive
same,outcome,[4],inactive
same,Potency,[5],inactive
same,Potency,[6],inactive
same,outcome,[7],inactive
same,Potency,[8],inactive
same,Potency,[9],inactive
same,Potency,[10],inactive
same,outcome,[11],inactive
same,max response,[20],1.94% (inactive) and 6.27% (inactive) and -0.835% (inactive)
same,Potency,[12],inactive
same,Potency,[13],inactive
same,Potency,[14],inactive
same,Potency,[15],inactive
same,Potency,[16],inactive
same,Potency,[17],inactive
CC(=O)OCC(COC(C)=O)OC(C)=O,Potency,[1],inactive
same,outcome,[2],inactive
same,outcome,[3],inactive
same,outcome,[4],inactive
same,Potency,[18],inactive
same,"activity change, positive = activation",[19]; at 42.5 µM (top of the series),6.67% (inactive)
same,"activity change, positive = activation",[19]; at 92.4 µM (top of the series),-0.709% (inactive) and 8.04% (inactive)
same,Potency,[5],inactive
same,Potency,[6],inactive
same,outcome,[7],inactive
same,Potency,[8],inactive
same,Potency,[9],inactive
same,Potency,[10],inactive
same,outcome,[11],inactive
same,max response,[20],1.3% (inactive) and 11.6% (inactive) and 13.6% (inactive)
same,Potency,[12],inactive
same,Potency,[13],inactive
same,Potency,[14],inactive
same,Potency,[16],inactive
same,Potency,[17],inactive
O=c1cc[nH]c(=S)[nH]1,Potency,[1],inactive
same,outcome,[2],inactive
same,outcome,[3],inactive
same,outcome,[4],inactive
same,Potency,[18],inactive
same,"activity change, positive = activation",[19]; at 42.5 µM (top of the series),7.5% (inactive)
same,"activity change, positive = activation",[19]; at 92.4 µM (top of the series),16.5% (inactive) and 3.21% (inactive)
same,Potency,[5],inactive
same,Potency,[6],inactive
same,outcome,[7],inactive
same,Potency,[8],inactive
same,Potency,[9],inactive
same,Potency,[10],inactive
same,outcome,[11],inactive
same,Potency,[12],inactive
same,Potency,[13],inactive
same,Potency,[14],inactive
same,Potency,[16],inactive
same,Potency,[17],inactive
O=C(O)c1cccc([N+](=O)[O-])c1,Potency,[1],inactive
same,outcome,[2],inactive
same,outcome,[3],inactive
same,outcome,[4],inactive
same,Potency,[5],inactive
same,Potency,[6],inactive
same,outcome,[7],inactive
same,Potency,[8],inactive
same,Potency,[9],inactive
same,Potency,[10],inactive
same,outcome,[11],inactive
same,Potency,[12],inactive
same,Potency,[13],inactive
same,Potency,[14],inactive
same,Potency,[15],inactive
same,Potency,[16],inactive
same,Potency,[17],inactive
CCCC(O)C(CC)CO (centres undefined),Potency,[1],inactive
same,outcome,[2],inactive
same,outcome,[3],inactive
same,outcome,[4],inactive
same,Potency,[5],inactive
same,Potency,[6],inactive
same,outcome,[7],inactive
same,Potency,[8],inactive
same,Potency,[9],inactive
same,Potency,[10],inactive
same,outcome,[11],inactive
same,max response,[20],0.318% (inactive) and 1.14% (inactive) and 0.567% (inactive)
same,Potency,[12],inactive
same,Potency,[13],inactive
same,Potency,[14],inactive
same,Potency,[15],inactive
same,Potency,[16],inactive
same,Potency,[17],inactive
CCOc1ccc(NC(=O)CC(C)O)cc1 (centres undefined),Potency,[1],inactive
same,outcome,[2],inactive
same,outcome,[3],inactive
same,outcome,[4],inactive
same,Potency,[5],inactive
same,Potency,[6],inactive
same,outcome,[7],inactive
same,Potency,[8],inactive
same,Potency,[9],inactive
same,Potency,[10],inactive
same,outcome,[11],inactive
same,Potency,[12],inactive
same,Potency,[13],inactive
same,Potency,[14],inactive
same,Potency,[15],inactive
same,Potency,[16],inactive
same,Potency,[17],inactive
Nc1ccc(C(=O)O)cc1,Potency,[1],inactive
same,outcome,[2],inactive
same,outcome,[3],inactive
same,outcome,[4],inactive
same,Potency,[5],inactive
same,Potency,[6],inactive
same,outcome,[7],inactive
same,Potency,[8],inactive
same,Potency,[9],inactive
same,Potency,[10],inactive
same,outcome,[11],inactive
same,max response,[20],-12% (inactive) and -18.6% (inactive) and -17.3% (inactive)
same,Potency,[12],inactive
same,Potency,[13],inactive
same,Potency,[14],inactive
same,Potency,[16],inactive
same,Potency,[17],inactive
Cc1cc(=O)[nH]c(=S)[nH]1,Potency,[1],inactive
same,outcome,[2],inactive
same,outcome,[3],inactive
same,outcome,[4],inactive
same,Potency,[5],inactive
same,Potency,[6],inactive
same,outcome,[7],inactive
same,Potency,[8],inactive
same,Potency,[9],inactive
same,Potency,[10],inactive
same,outcome,[11],inactive
same,max response,[20],-0.127% (inactive) and 3.69% (inactive) and 0.841% (inactive)
same,Potency,[12],inactive
same,Potency,[13],inactive
same,Potency,[14],inactive
same,Potency,[16],inactive
same,Potency,[17],inactive
O=c1ccc2ccccc2o1,Potency,[1],inactive
same,outcome,[2],inactive
same,outcome,[3],inactive
same,outcome,[4],inactive
same,Potency,[5],inactive
same,Potency,[6],inactive
same,outcome,[7],inactive
same,Potency,[8],inactive
same,Potency,[9],inactive
same,Potency,[10],inactive
same,outcome,[11],inactive
same,Potency,[12],inactive
same,Potency,[13],inactive
same,Potency,[14],inactive
same,Potency,[16],inactive
same,Potency,[17],inactive
